Test results from the supplement of paper PMC4466140.

B1: unnamed (peptide)
chain: NNNKMRPHLPPLSSG

Biological target: AgAbp1
Test: SPOT peptide array binding signal intensity (averaged, normalized) (arbitrary units (background-subtracted, floor 0; scale differs between SH3 domains)); higher = stronger binding of the SH3 domain to the peptide
Method: (§1)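 GST-tagged SH3 domains from S. cerevisiae (Sc), A. gossypii (Ag), C. albicans (Ca) and S. pombe (Sp) were incubated at 10 ug/ml overnight at 4 C on cellulose SPOT membranes carrying 292 synthetic 15-mer peptides mined from the S. cerevisiae proteome (cysteines replaced by serines). Binding was detected with anti-GST antibody, HRP secondary and chemiluminescence, quantified with Genespotter, and reported as normalized spot intensities averaged over biological replicates.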

Binder	SPOT peptide array binding signal intensity
B1	47.5

Biological target: AgBbc1
Test: as above
Method: as §1

Binder	SPOT peptide array binding signal intensity
B1	1.5

Biological target: AgBem1-D1
Test: as above
Method: as §1

Binder	SPOT peptide array binding signal intensity
B1	288

Biological target: AgBzz1-D1
Test: as above
Method: as §1

Binder	SPOT peptide array binding signal intensity
B1	12

Biological target: AgBzz1-D2
Test: as above
Method: as §1

Binder	SPOT peptide array binding signal intensity
B1	9

Biological target: AgCyk3
Test: as above
Method: as §1

Binder	SPOT peptide array binding signal intensity
B1	≤ 0

Biological target: AgFus1
Test: as above
Method: as §1

Binder	SPOT peptide array binding signal intensity
B1	386

Biological target: AgHof1
Test: as above
Method: as §1

Binder	SPOT peptide array binding signal intensity
B1	291

Biological target: AgHse1
Test: as above
Method: as §1

Binder	SPOT peptide array binding signal intensity
B1	932

Biological target: AgLsb1
Test: as above
Method: as §1

Binder	SPOT peptide array binding signal intensity
B1	1.25

Biological target: AgLsb4
Test: as above
Method: as §1

Binder	SPOT peptide array binding signal intensity
B1	34.5

Biological target: AgMyo5
Test: as above
Method: as §1

Binder	SPOT peptide array binding signal intensity
B1	≤ 0

Biological target: AgNbp2
Test: as above
Method: as §1

Binder	SPOT peptide array binding signal intensity
B1	513

Biological target: AgRvs167
Test: as above
Method: as §1

Binder	SPOT peptide array binding signal intensity
B1	3.5

Biological target: AgSho1
Test: as above
Method: as §1

Binder	SPOT peptide array binding signal intensity
B1	559

Biological target: AgSla1-D1-D2
Test: as above
Method: as §1

Binder	SPOT peptide array binding signal intensity
B1	≤ 0

Biological target: AgSla1-D3
Test: as above
Method: as §1

Binder	SPOT peptide array binding signal intensity
B1	0.5

Biological target: CaAbp1-D1
Test: as above
Method: as §1

Binder	SPOT peptide array binding signal intensity
B1	613

Biological target: CaAbp1-D2
Test: as above
Method: as §1

Binder	SPOT peptide array binding signal intensity
B1	330

Biological target: CaBbc1
Test: as above
Method: as §1

Binder	SPOT peptide array binding signal intensity
B1	55.9

Biological target: CaBem1-D1
Test: as above
Method: as §1

Binder	SPOT peptide array binding signal intensity
B1	264

Biological target: CaBzz1-D1
Test: as above
Method: as §1

Binder	SPOT peptide array binding signal intensity
B1	85.8

Biological target: CaBzz1-D2
Test: as above
Method: as §1

Binder	SPOT peptide array binding signal intensity
B1	49.8

Biological target: CaCyk3
Test: as above
Method: as §1

Binder	SPOT peptide array binding signal intensity
B1	4

Biological target: CaFus1
Test: as above
Method: as §1

Binder	SPOT peptide array binding signal intensity
B1	1790

Biological target: CaHof1
Test: as above
Method: as §1

Binder	SPOT peptide array binding signal intensity
B1	≤ 0

Biological target: CaHse1
Test: as above
Method: as §1

Binder	SPOT peptide array binding signal intensity
B1	487

Biological target: CaLsb1
Test: as above
Method: as §1

Binder	SPOT peptide array binding signal intensity
B1	3.75

Biological target: CaLsb4
Test: as above
Method: as §1

Binder	SPOT peptide array binding signal intensity
B1	728

Biological target: CaMyo5
Test: as above
Method: as §1

Binder	SPOT peptide array binding signal intensity
B1	36.2

Biological target: CaNbp2
Test: as above
Method: as §1

Binder	SPOT peptide array binding signal intensity
B1	1410

Biological target: CaRvs167
Test: as above
Method: as §1

Binder	SPOT peptide array binding signal intensity
B1	53.7

Biological target: CaRvs167-3
Test: as above
Method: as §1

Binder	SPOT peptide array binding signal intensity
B1	4

Biological target: CaSho1
Test: as above
Method: as §1

Binder	SPOT peptide array binding signal intensity
B1	1520

Biological target: CaSla1-D1-D2
Test: as above
Method: as §1

Binder	SPOT peptide array binding signal intensity
B1	396

Biological target: CaSla1-D3
Test: as above
Method: as §1

Binder	SPOT peptide array binding signal intensity
B1	109

Biological target: ScAbp1
Test: as above
Method: as §1

Binder	SPOT peptide array binding signal intensity
B1	256

Biological target: ScBbc1
Test: as above
Method: as §1

Binder	SPOT peptide array binding signal intensity
B1	≤ 0

Biological target: ScBem1-D1
Test: as above
Method: as §1

Binder	SPOT peptide array binding signal intensity
B1	≤ 0

Biological target: ScBzz1-D1
Test: as above
Method: as §1

Binder	SPOT peptide array binding signal intensity
B1	≤ 0

Biological target: ScBzz1-D2
Test: as above
Method: as §1

Binder	SPOT peptide array binding signal intensity
B1	≤ 0

Biological target: ScCyk3
Test: as above
Method: as §1

Binder	SPOT peptide array binding signal intensity
B1	2.25

Biological target: ScFus1
Test: as above
Method: as §1

Binder	SPOT peptide array binding signal intensity
B1	424

Biological target: ScHof1
Test: as above
Method: as §1

Binder	SPOT peptide array binding signal intensity
B1	267

Biological target: ScHse1
Test: as above
Method: as §1

Binder	SPOT peptide array binding signal intensity
B1	1820

Biological target: ScLsb1
Test: as above
Method: as §1

Binder	SPOT peptide array binding signal intensity
B1	27.2

Biological target: ScLsb2
Test: as above
Method: as §1

Binder	SPOT peptide array binding signal intensity
B1	0.5

Biological target: ScLsb3
Test: as above
Method: as §1

Binder	SPOT peptide array binding signal intensity
B1	357

Biological target: ScLsb4
Test: as above
Method: as §1

Binder	SPOT peptide array binding signal intensity
B1	163

Biological target: ScMyo3
Test: as above
Method: as §1

Binder	SPOT peptide array binding signal intensity
B1	10.5

Biological target: ScMyo5
Test: as above
Method: as §1

Binder	SPOT peptide array binding signal intensity
B1	2

Biological target: ScNbp2
Test: as above
Method: as §1

Binder	SPOT peptide array binding signal intensity
B1	710

Biological target: ScPex13
Test: as above
Method: as §1

Binder	SPOT peptide array binding signal intensity
B1	116

Biological target: ScRvs167
Test: as above
Method: as §1

Binder	SPOT peptide array binding signal intensity
B1	55.6

Biological target: ScSho1
Test: as above
Method: as §1

Binder	SPOT peptide array binding signal intensity
B1	1410

Biological target: ScSla1-D1-D2
Test: as above
Method: as §1

Binder	SPOT peptide array binding signal intensity
B1	156

Biological target: ScSla1-D3
Test: as above
Method: as §1

Binder	SPOT peptide array binding signal intensity
B1	224

Biological target: SpAbp1-D1
Test: as above
Method: as §1

Binder	SPOT peptide array binding signal intensity
B1	323

Biological target: SpBbc1
Test: as above
Method: as §1

Binder	SPOT peptide array binding signal intensity
B1	1

Biological target: SpBzz1-D1
Test: as above
Method: as §1

Binder	SPOT peptide array binding signal intensity
B1	354

Biological target: SpBzz1-D2
Test: as above
Method: as §1

Binder	SPOT peptide array binding signal intensity
B1	6.38

Biological target: SpCyk3
Test: as above
Method: as §1

Binder	SPOT peptide array binding signal intensity
B1	1.75

Biological target: SpHof1
Test: as above
Method: as §1

Binder	SPOT peptide array binding signal intensity
B1	9.5

Biological target: SpHof1-2
Test: as above
Method: as §1

Binder	SPOT peptide array binding signal intensity
B1	78.8

Biological target: SpHof1-3
Test: as above
Method: as §1

Binder	SPOT peptide array binding signal intensity
B1	552

Biological target: SpHse1
Test: as above
Method: as §1

Binder	SPOT peptide array binding signal intensity
B1	1170

Biological target: SpLsb1
Test: as above
Method: as §1

Binder	SPOT peptide array binding signal intensity
B1	3.38

Biological target: SpLsb4
Test: as above
Method: as §1

Binder	SPOT peptide array binding signal intensity
B1	904

Biological target: SpMyo1
Test: as above
Method: as §1

Binder	SPOT peptide array binding signal intensity
B1	28.1

Biological target: SpNbp2
Test: as above
Method: as §1

Binder	SPOT peptide array binding signal intensity
B1	460

Biological target: SpPex13
Test: as above
Method: as §1

Binder	SPOT peptide array binding signal intensity
B1	92.5

Biological target: SpRvs167
Test: as above
Method: as §1

Binder	SPOT peptide array binding signal intensity
B1	119

Biological target: SpSla1-D1-D2
Test: as above
Method: as §1

Binder	SPOT peptide array binding signal intensity
B1	≤ 0

Biological target: SpSla1-D3
Test: as above
Method: as §1

Binder	SPOT peptide array binding signal intensity
B1	64.5
